Compound activity from PubChem.
CSC inhib – cancer stem cell viability inhibitors, primary screen, luminescence | inhibition, % at 7.5 µM | cancer stem cell-like cells viability | 300,000 compounds, 1.1% hits; in the data active = inhibition above about 75%; tested in HMLE shEcad cells
Gli-Sufu antag – Gli-Sufu pathway antagonists, primary screen, luciferase luminescence, Sufu-KO-LIGHT cells, uHTS; 340,000 compounds, 0.74% hits; Sufu-KO-LIGHT fibroblasts, Gli luciferase reporter luminescence; inhibition, % at 5 µM;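 active = inhibition above about 55%, limit read from the data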
MPTP block – mitochondrial permeability transition pore inhibitors, primary screen, biochemical, isolated mouse mitochondria, absorbance | Ca2+ swelling absorbance, 30 min | inhibition, % at 10 µM | 360,000 compounds, 1.4% hits | AID 602449, 2012;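 active = inhibition of 50% or more, scaled per plate between neutral and stimulator controls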
Beta cell apopt – inhibitors of cytokine-induced beta cell apoptosis, primary screen, luminescence. INS-1E cytokine-induced death, ATP luminescence, 48 h; percent of positive-control rescue, neutral wells zero. 300,000 compounds, 0.8% hits. protection from apoptosis, % (no concentration beside the values);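 active = Every replicate reaches about 75%, or at least half do and their mean reaches it too, limit read from the data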;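 also: higher means more ATP so stronger rescue from cytokine killing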
Mdm2 MdmX PPI – inhibitors of human Mdm2-MdmX association, primary screen, cell-based, luminescence, split luciferase, SaOS-2, uHTS; Protein Mdm4 (Homo sapiens) + E3 ubiquitin-protein ligase Mdm2 (Homo sapiens), …; SaOS-2 split-luciferase Mdm2/MdmX complementation; inhibition, % at 8 µM; 330,000 compounds, 3% hits; AID 485346, 2010;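 active = inhibition of at least 50% at 8 µM in the primary screen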
Target sequence (O15151 whole entry, looked up): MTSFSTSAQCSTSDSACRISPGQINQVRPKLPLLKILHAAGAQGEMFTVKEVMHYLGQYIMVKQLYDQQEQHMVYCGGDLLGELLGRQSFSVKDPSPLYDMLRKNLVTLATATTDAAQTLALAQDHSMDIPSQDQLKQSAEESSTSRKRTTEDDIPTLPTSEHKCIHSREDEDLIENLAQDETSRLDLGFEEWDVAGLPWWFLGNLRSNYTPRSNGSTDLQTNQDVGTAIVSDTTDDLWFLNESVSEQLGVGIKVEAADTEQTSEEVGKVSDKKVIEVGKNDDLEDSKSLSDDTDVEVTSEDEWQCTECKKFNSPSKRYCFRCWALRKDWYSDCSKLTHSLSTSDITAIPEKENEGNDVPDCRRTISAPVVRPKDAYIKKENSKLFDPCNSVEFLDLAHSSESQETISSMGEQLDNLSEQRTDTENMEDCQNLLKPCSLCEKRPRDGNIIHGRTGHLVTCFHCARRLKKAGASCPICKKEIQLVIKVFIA
Target sequence (Q00987 whole entry, looked up): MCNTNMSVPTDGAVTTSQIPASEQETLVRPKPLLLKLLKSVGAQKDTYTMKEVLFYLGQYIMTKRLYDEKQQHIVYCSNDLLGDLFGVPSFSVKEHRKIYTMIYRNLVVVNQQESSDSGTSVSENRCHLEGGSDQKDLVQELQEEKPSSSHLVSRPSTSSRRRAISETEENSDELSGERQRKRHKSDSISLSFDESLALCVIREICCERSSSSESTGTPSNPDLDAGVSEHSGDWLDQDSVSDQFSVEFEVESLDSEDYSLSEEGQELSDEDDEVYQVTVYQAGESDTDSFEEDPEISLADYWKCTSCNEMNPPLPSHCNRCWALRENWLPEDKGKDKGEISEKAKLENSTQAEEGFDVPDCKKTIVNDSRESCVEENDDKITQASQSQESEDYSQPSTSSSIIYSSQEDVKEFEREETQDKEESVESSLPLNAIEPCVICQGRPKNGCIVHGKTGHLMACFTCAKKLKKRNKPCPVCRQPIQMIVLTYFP
NR3A LBD binder – binders of NR3A ligand-binding domain, primary screen, biophysical, differential scanning fluorimetry, uHTS; 340,000 compounds, 2.5% hits; Tm shift relative to glycine control, % at 25 µM; NR3A LBD differential scanning fluorimetry, Tm shift; 0% = protein alone, 100% = glycine-bound protein; Glutamate receptor ionotropic, NMDA 3A (GRIN3A) ligand-binding domain;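 active = melting temperature shift of at least 10% of the positive control shift, at one fixed dose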
Rh123 counter – fluorescence retest of MPTP screen hits in isolated mitochondria, single concentration | shares compounds with MPTP block | membrane potential, Rhodamine 123 fluorescence | inhibition, % at 10 µM | 5,000 compounds, 78% hits | AID 624504, 2012; in the data active = inhibition above about 22%
MPTP abs DR – mitochondrial permeability transition pore inhibitors, dose response, biochemical, absorbance, uHTS hits | shares compounds with MPTP block | isolated mitochondria swelling | IC50, µM | 780 compounds, 58% hits | AID 651561, 2012; in the data active = IC50 below about 20 µM
MPTP counter DR – fluorescent counter-screen in isolated mitochondria, dose response, counter-screen for MPTP inhibitor project, biochemical, fluorescence, uHTS hits; IC50, µM; isolated mitochondria counterscreen, fluorescence read-out; AID 651564, 2012; 780 compounds, 49% hits; shares compounds with MPTP block; in the data active = IC50 below about 80 µM
A number is an active result; – = inactive; · = no result shown. Most compounds without a hit are left out; they make up all but 6.6% or so of the library.

SMILES	CSC inhib	Gli-Sufu antag	MPTP block	Beta cell apopt	Mdm2 MdmX PPI	NR3A LBD binder	Rh123 counter	others
Cc1cc(C(C)(C)C)ccc1OCCN1CCCC1	–	–	–	·	–	–	·
O=C(Nc1cccs1)OCCN1CCN(Cc2ccccc2)CCC1=O	–	–	–	–	–	–	·
Cc1cccc2[nH]c3c(N4CC=C(c5ccc(F)cc5)CC4)ncnc3c12	78	–	66	–	–	–	62
Cc1ccc(NC(=O)CSc2ncnc3ccccc23)cc1S(=O)(=O)N1CCCCC1	·	–	79	–	–	–	71
CC(C)(C)OC(=O)CNC(=O)c1[nH]cnc1C(=O)Nc1ccc(Cl)cc1	–	–	–	–	–	–	·
O=C(CCc1ccccc1)NC(NC(=S)Nc1cccc(Cl)c1)C(Cl)(Cl)Cl (stereo not drawn)	–	–	94	–	–	38	78
O=[N+]([O-])c1ccc(O)c(/C=N/Nc2ccccc2Cl)c1	·	–	94	–	–	–	91
CCC1CSC(Nc2ccc(C(=O)/C=C/c3ccc(OC)c(OC)c3)cc2)=N1 (stereo not drawn)	–	–	–	–	–	–	·
O=C1CCCC2=C1C(c1ccc(Cl)cc1)C1C(=O)c3ccccc3C1=N2 (stereo not drawn)	–	–	55	–	–	–	36
OCCN1CCN(c2nc(-c3ccccc3)c3cc(Cl)ccc3n2)CC1	–	–	80	–	–	–	–	MPTP abs DR=9.2;MPTP counter DR=–
CCOc1ccc(OCC)c(NC(=O)CSc2nc3ccccc3c(=O)n2C)c1	–	·	93	–	–	–	75
O=c1oc2ccccc2c(Nc2cccc3ccccc23)c1[N+](=O)[O-]	–	–	67	–	–	–	79
O=C1N[C@@H](Cc2c[nH]c3ccccc23)COC(=O)[C@H](Cc2ccc(F)cc2)C/C=C\C[C@@H]1CC(=O)N(CCO)Cc1ccccc1	–	–	–	–	–	–	·
O=C(NCCC1=CCCCC1)Nc1ccc2nsnc2c1	–	–	85	–	–	–	85
Cc1ccc(-c2noc(CCC(=O)NCCN3CCN(Cc4ccccc4)CC3)n2)cc1	–	–	–	–	–	–	·
COc1ccc(NC(=O)N(C)C[C@@H]2OCc3cn(nn3)CCCC(=O)N([C@H](C)CO)C[C@H]2C)cc1	·	·	–	·	·	·	·
CC(=O)N1CCN(c2ccc(Oc3ccc([N+](=O)[O-])c(C(F)(F)F)c3)cc2)CC1	–	67	80	95	–	–	76
CN(C)CCNC(=O)c1ccc(Sc2ccc(Br)cc2)c([N+](=O)[O-])c1	–	–	102	–	–	–	–	MPTP abs DR=5.8;MPTP counter DR=–
CCOC(=O)c1c(-c2ccccc2)oc2ccc(O)c(CN3CCOCC3)c12	–	–	–	–	–	–	·
Cc1ccc(N(CC(=O)Nc2ccc(F)c(Cl)c2)S(=O)(=O)c2c(C)noc2C)cc1	–	–	57.7	–	–	11.1	101.3
c1cncc(-c2ccc3ncnc(NCc4cccs4)c3c2)c1	·	–	–	–	–	–	·
COC(=O)[C@@H](Cc1ccccc1)NC(=O)/C=C/[C@H]1O[C@@H](n2cnc3c(NC(=O)c4ccccc4)ncnc32)[C@H](O)[C@@H]1O	·	·	–	·	·	·	·
CCc1nnc(NC(=O)c2ccc(-c3ccc(C(C)=O)cc3)o2)s1	–	–	–	–	–	–	·
O=C(CNC(=O)c1ccco1)OCC(=O)c1ccc(Br)cc1	–	–	–	–	–	–	·
O=C(NNC(=O)c1ccccc1O)c1ccc(S(=O)(=O)Nc2ccccc2)cc1	–	–	–	–	–	–	·
SMILES	CSC inhib	Gli-Sufu antag	MPTP block	Beta cell apopt	Mdm2 MdmX PPI	NR3A LBD binder	Rh123 counter	others
O=C(Nc1nc2ccccc2s1)c1ccccc1[N+](=O)[O-]	–	–	–	–	–	–	·
CN(C(=S)Nc1ccc(SC(F)F)cc1)c1ccc(O)cc1	–	–	97	·	–	–	82
COc1cccc(-c2sc3ccc(OC)cc3c2-c2ccc(C(N)=O)cc2)c1	–	–	–	–	–	–	·
CCCCn1c(NC(=O)c2ccc(Br)o2)c(S(=O)(=O)c2ccccc2)c2nc3ccccc3nc21	–	–	78	–	–	–	78
COCCCNc1ncnc2ccc(C)cc12	–	–	–	–	–	–	·
COc1ccc(C(C#N)c2ccc(Cl)nn2)cc1 (stereo not drawn)	–	–	–	·	–	–	·
CCOC(=O)c1c(NC(=O)CSc2nc3cccnc3n2C)sc(C(C)=O)c1C	·	–	92	–	–	–	–	MPTP abs DR=3.7;MPTP counter DR=3.5
Cc1nn(Cc2ccc(C(=O)NN)cc2)c(C)c1Cl	–	–	–	–	–	–	·
O=C1C=C(c2ccc3c(c2)OCO3)C[C@@H](c2ccc3c(c2)OCO3)C1	–	–	–	–	–	–	·
Cc1nc2nc(C)n(CCN3CCOCC3)c(=O)c2c(-c2cccc([N+](=O)[O-])c2)c1C(=O)CCCCCCCCCCN1CCC(c2ccccc2)(c2ccccc2)CC1	·	–	59	·	·	–	107
CC[C@H]1CCCCc2ccccc2[C@@H](C(=O)C[C@@H](O)CC(C)=O)OC1=O	·	–	–	–	–	–	·
CC(C)N(C(=S)Nc1cccc(C(F)(F)F)c1)C(C)c1ccccn1 (stereo not drawn)	–	–	92	–	–	–	83
COc1ccc(-c2sc3ccc(OC)cc3c2-c2ccc(OCCN3CCOCC3)cc2)cc1	·	–	–	·	–	–	·
CC(C)(C)CC(C)(C)NCC(O)COc1c(F)cc(Br)cc1F (stereo not drawn)	–	–	102	–	–	–	–	MPTP abs DR=7.1;MPTP counter DR=57
Clc1ccc2c(N/N=C/c3ccc(Br)cc3)ccnc2c1	98	–	88	–	·	33	74
O=c1[nH]c(-c2ccccc2F)nc2c1sc(=S)n2Cc1ccccc1	–	–	66	–	–	–	69
CCCCOc1ccc(CSc2nc(C)[nH]c2[N+](=O)[O-])cc1[N+](=O)[O-]	–	–	56	–	–	–	75
COC(=O)N/N=C/c1c[nH]c2ccccc12	–	–	–	·	–	–	·
CN(C)CCCN(C(=O)COc1ccc(Cl)cc1)c1nc2cc3c(cc2s1)OCCO3	–	–	87	·	–	–	–	MPTP abs DR=4.3;MPTP counter DR=74
